# From PubChem
# HT1080 IDH1KD tx: toxicity to HT-1080 IDH1 knockdown cells (counter line); HT-1080 IDH1 knockdown viability, ATP luminescence, 48 h; Potency, µM (series often up to 46.1 µM), for inactives: at the top dose activity, negative = toxicity, hits mostly cytotoxic; 2% of 360,000 active; AID 686971;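 note: 0% = DMSO wells and -100% = cell-free medium wells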
#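 After a 2 h attachment period, IDH1KD HT-1080 cells took pin-transferred compound for 48 h at 37 °C; ATP-based luminescence after 10 min room-temperature reagent incubation reported viability.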
# SW480 rereplic: inducers of DNA re-replication in SW480 colon cancer cells. 1.8% of 340,000 active. SW480 DNA re-replication, Hoechst DNA content imaging, 48 h. Potency, µM (doses to about 46.1 µM), without a hit: top-dose re-replication activation, hits mostly activators; note: % of control where 0% means no effect; nearly all actives have a fitted effect of over 55% in size
#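 Compounds, transferred as 23 nL by pin tool, were incubated with cells for 48 hr; DNA content per nucleus was then quantified by Hoechst staining and fluorescence plate imaging.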
# MCF10A rerep: inducers of DNA re-replication in MCF 10A breast cells | MCF 10A DNA re-replication, Hoechst nuclear intensity, 48 h | 2.9% of 350,000 active | Potency, µM (series often up to 46.1 µM), inactives show top-dose activity, positive = re-replication, actives largely listed as activators; note: % of control where 0% means no effect; nearly all actives have a fitted effect of over 50% in size
# KB-3-1 tox: KB-3-1 parental cell cytotoxicity; KB-3-1 viability, CellTiter-Glo ATP luminescence, 72 h; 1.4% of 400,000 active; Potency, µM (doses to about 46.1 µM), most hits filed as cytotoxic; AID 1347075; note: % is set by controls: 0 for no effect and ±100 for the full control effect; nearly all actives have a fitted effect of over 60% in size
#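 KB-3-1 cells, DMEM (no phenol red) + 10% FBS; compound by pin transfer, 72 h, 37 °C. Readout: CellTiter-Glo luminescence after 10 min. Data normalized, curve-fitted.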
# HT1080NT lethal: kills 2HG-producing HT-1080-NT fibrosarcoma cells; 1.6% of 360,000 active; HT-1080-NT fibrosarcoma viability, CellTiter-Glo ATP luminescence, 48 h; Potency, µM (highest dose often 46.1 µM), for the others: top-dose activity, negative = less viability, actives largely listed as cytotoxic;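 note: NT is the 2HG producing partner of a matched IDH1 knockdown line; 0% = DMSO-treated cells and -100% = media-only wells without cells; nearly all actives have a fitted effect of over 55% in size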
#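 Viability by CellTiter-Glo luminescence after 48 h compound exposure at 37C of HT-1080-NT cells (750/well, RPMI, 5% FBS). % activity scaled between DMSO wells and medium-only wells, then curve-fitted and categorized by curve class.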
# KB-V1 cytotox: KB-V1 MDR subline cytotoxicity. KB-V1 MDR cells viability, CellTiter-Glo, 72 h. 3.4% of 400,000 active. AID 1347076. Potency, µM (highest dose often 46.1 µM), actives largely listed as cytotoxic; note: % is set by controls: 0 for no effect and ±100 for the full control effect; nearly all actives have a fitted effect of over 60% in size
#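 Compound-treated KB-V1 multidrug-resistant cells, 72 h, 37 degrees C; viability by CellTiter-Glo. Fitted qHTS curves give the values.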
# The depositor's hits bear a star; i = inactive; ? = inconclusive; nt = no result shown; ! = a repeat was not active. Most compounds without a hit are left out; they make up all but 7.9% or so of the library. Calls come from the whole dose curve; as a rule, active = well fitted curve in the direction sought with a large enough effect; inconclusive = small, poorly fitted or top-dose-only effect, or another doubt; inactive = no such curve, though single readings can be large; an effect the other way counts as inactive or inconclusive. Potency is the fitted concentration of half-maximal effect.
SMILES,HT1080 IDH1KD tx,SW480 rereplic,MCF10A rerep,KB-3-1 tox,HT1080NT lethal,KB-V1 cytotox
O=C(Nc1ccn(CCCN2CCN(Cc3cccc4ccccc34)CC2)c(=O)n1)OCc1ccccc1,-21%,nt,nt,?,?,18µM*
CC(=O)[C@@]1(O)C(C)CC2C3C=C(C)C4=Cc5c(cnn5-c5ccccc5)C[C@]4(C)C3C(O)C[C@@]21C (stereo partly specified),21µM*,8.2µM*,15µM*,?,4.6µM*,?
Cc1ccc(-n2c(N)c(S(=O)(=O)c3ccccc3)c3nc4ccccc4nc32)cc1,16%,-20%,-13%,i,20%,i
COc1cc2ccccc2cc1C(=O)OCC(=O)N1CCOCC1,13%,-6%,-1%,i,9%,i
C/C(=N\NC(=S)NCc1ccccc1)c1ccccc1,-13%,14%,5%,i,2%,i
O=C(Cc1ccc(Cl)cc1)Nc1ccc(-c2cc3ccccc3oc2=O)c(Cl)c1,6.5µM*,7.3µM*,2.3µM*,1.3µM*,6.5µM*,2.3µM*
COc1ccccc1NC(=O)CCCCCN1C(=O)c2cccc3cccc(c23)C1=O,-3%,0%,7%,i,16%,?
CC(C)(O)C#Cc1ccc([C@@H]2C[C@H]3CN(c4ccccc4)C(=O)[C@]34CCCN24)s1,?,8.2µM*,?,?,-23%,i
Cn1c(=S)[nH]c2cc(C(=O)N3CCN(C(=O)c4ccccc4)CC3)ccc2c1=O,1%,nt,nt,nt,12%,nt
CC1(C)CC=CC(COC(=O)c2ccccc2C(=O)O)C1 (stereo unspecified),13%,-4%,2%,i,-3%,i
O=C(NCc1nnc(SCC(=O)N2CCCc3ccccc32)n1-c1ccccc1)c1cccc2ccccc12,-28%,11%,18%,?,-15%,16µM*
C=CCn1c(SCC(=O)Nc2ccc(-c3nc4ccc(C)cc4s3)cc2)nnc1-c1ccccc1,?,10µM*,4.1µM*,i,-1%,?
Cc1ccc2oc(-c3ccc(NC(=O)c4oc5ccc(Cl)cc5c4C)cc3)nc2c1,nt,nt,nt,i,nt,?
CC(=O)C1=C(C)NC(SCC(N)=O)=C(C#N)C1c1cccnc1 (stereo unspecified),1%,-2%,21µM*,i,2%,i
CCCc1nc2c([nH]1)c(=O)n(C)c(=O)n2C,3%,12%,-2%,i,?,i
CCCCCn1c(=NC(=O)c2cccnc2)c(C#N)cc2c(=O)n3cccc(C)c3nc21,0%,8.2µM*,13µM*,i,7%,i
CCNC(=O)C1CCCN(C(=O)c2cccc(C#N)c2)CC1 (stereo unspecified),23%,nt,nt,i,?,i
COc1ccc(NC(=O)COC(=O)Cc2ccccc2[N+](=O)[O-])cc1OC,-2%,-14%,-3%,i,-2%,i
CC(=NNC(=O)COc1cccc(C)c1)c1cccnc1,9%,-4%,4%,i,8%,16µM*
Nc1c2c(=O)oc(-c3ccccc3)cc2nn1-c1ccccc1,?,16µM*,?,23µM*,?,12µM*
C#CCOCCOCCOCCNc1nc(N2CCN(C(=O)Cn3cc(CCO)nn3)CC2)nc(N2CCN(C(=O)[C@H](Cc3ccc(O)cc3)n3cc(CCO)nn3)CC2)n1,0%,-5%,3%,i,14%,i
Cc1ccccc1OCCN1C(=O)NC2(CCc3ccccc32)C1=O (stereo unspecified),-12%,1%,-1%,i,-17%,23µM*
CS(=O)(=O)N1N=C(c2ccc(Br)cc2)CC1c1ccc2c(c1)OCO2 (stereo unspecified),10%,1%,22%,i,17%,16µM*
NC(=O)C1C(c2ccccc2)=C1c1ccccc1,6%,3%,-1%,i,1%,21µM*
Cc1ccc(OCC(=O)c2cc(C)n(-c3ccccc3)c2C)c([N+](=O)[O-])n1,-28%,-4%,?,8.2µM*,0%,21µM*
SMILES,HT1080 IDH1KD tx,SW480 rereplic,MCF10A rerep,KB-3-1 tox,HT1080NT lethal,KB-V1 cytotox
CCOc1ccc(NS(=O)(=O)c2ccc(C(=O)N3CCC3)cc2)cc1,-2%,15%,1%,?,-1%,i
COc1ccc(NC(=O)c2ccc(CN(c3cc(Cl)ccc3C)S(=O)(=O)c3ccccc3)cc2)cc1OC,-7%,5%,16%,i,0%,3.7µM*
CCCn1c(=O)c2c(nc3n2CCCN3Cc2ccccc2)n(C)c1=O,-18%,-11%,10%,i,-7%,i
COc1cc(/C=C/c2ccc3cccc([N+](=O)[O-])c3n2)ccc1OCC#N,-28%,0%,8%,i,-20%,i
COc1cccc(-c2cc3nc(-c4ccccc4)cc(=O)n3[nH]2)c1,1.3µM*,22%,?,5.8µM*,1.5µM*,4.6µM*
O=C(CSc1nnc(C2CC2)n1-c1ccccc1)N1CCNC1=O,-13%,2%,-2%,i,-2%,?
Cc1cc2ccccc2cn1,nt,nt,nt,i,nt,i
C=C1C(=O)[C@]23C[C@H]1CCC2[C@]1(C)CCC[C@@](C)(C(=O)O)C1C[C@@H]3O (stereo partly specified),2.3µM*,nt,nt,8.2µM*,4.1µM*,?
Cc1cccc2cc(C#N)c(NCCNC(=S)NCCCN3CCOCC3)nc12,-20%,13%,?,i,?,i
COc1ccc(/C=N\NC(=O)c2ccccc2Cl)cc1COc1c(F)c(F)c(F)c(F)c1F,?,?,9.2µM*,?,-13%,i
CSc1ccccc1NC(=O)CSCc1nc2sc(C)c(C)c2c(=O)[nH]1,3%,-26%,2.3µM*,i,2%,i
O=C(Nc1nc(-c2ccccc2)c(-c2ccccc2)s1)c1ccc(S(=O)(=O)N2CCCC2)cc1,7%,-3%,7%,?,7%,4.1µM*
O=C(CCN1CCN(c2ccccc2)CC1)N/N=C/c1ccccc1O,21µM*,?,26%,i,?,?
O=C1C(=O)N(CCO)C(c2ccc(Br)cc2)/C1=C(\O)c1ccccc1 (stereo unspecified),-4%,18%,7%,i,-2%,?
O=C(O)c1ccc(Cl)c(S(=O)(=O)Nc2ccc(OCc3ccccc3)cc2)c1,-11%,-38%,3%,i,4%,i
Cc1ccc2ncc(C)c(C)c2c1,nt,nt,nt,i,nt,i
